# NLRP3 yeast inh: inhibitors of NALP3 inflammasome in yeast | inhibition, % at 10 µM | AID 2825 | Yeast reconstituted NLRP3/ASC/caspase-1, beta-gal luminescence, 24 h | hit rate 0.39% among 330,000;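 active means inhibition of 50% or more; inactive means inhibition below 50%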;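 further: plate controls were induced DMSO wells for no effect and uninduced yeast grown without galactose for full effect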
# TIM10 inh: growth inhibitors of TIM10 yeast strain; inhibition, % at 10 µM; S. cerevisiae TIM10 strain growth, BacTiter-Glo luminescence, 24 h; hit rate 1.4% among 330,000;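 active means inhibition of 40% or more at the single tested concentration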;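 further: wild-type TIM10 isogenic control strain grown at permissive 25 °C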
# PfHsp90 set2: inhibits growth of yeast expressing Plasmodium falciparum Hsp90; S. cerevisiae expressing PfHsp90, BacTiter-Glo ATP, 48 h; yeast lacking PDR1 and PDR3 efflux regulators; inhibition, % at 9.4 µM; hit rate 0.32% among 310,000; AID 504621;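 active means every replicate shows inhibition above about 80%, whatever the replicate mean, limit read from the data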;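 further: 0% = DMSO neutral controls and 100% = 20 µM radicicol positive controls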
# tim10-1 inh: tim10-1 yeast growth inhibition; S. cerevisiae tim10-1 ts strain growth, BacTiter-Glo, 24 h; hit rate 2.2% among 330,000; inhibition, % at 20 µM;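 active means inhibition of at least 40%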;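 further: mutant grown at 25 °C; 0% = DMSO wells with yeast and 100% = wells holding no yeast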
# tim23-1 inh: tim23-1 yeast growth inhibition. S. cerevisiae tim23-1 growth, BacTiter-Glo luminescence, 24 h. inhibition, % at 20 µM. AID 463212. hit rate 1.3% among 330,000;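 active means growth inhibition of the mutant yeast at or above 50%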;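 further: temperature-sensitive mutant grown at 25 °C; plate controls were DMSO-treated mutant yeast for no effect and medium wells lacking yeast for full effect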
# tim10-1 confirm: confirmation of tim10-1 mutant yeast growth inhibitors | inhibition, % at 20 µM | hit rate 56% among 7,400 | S. cerevisiae tim10-1 ts strain growth, BacTiter-Glo, 24 h | shares compounds with tim10-1 inh;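 active means inhibition of yeast growth at or above a set limit in either of two repeat tests at 20 µM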;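 further: tim10-1 mutant grown at permissive 25 °C to find synthetic lethal compounds; 0% = DMSO yeast wells and 100% = medium wells without yeast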
# The depositor's hits bear a star; . = no result shown. This is a sample that favours compounds with a hit; in the whole collection about 3.7% have one here.
SMILES,NLRP3 yeast inh,TIM10 inh,PfHsp90 set2,tim10-1 inh,tim23-1 inh,tim10-1 confirm
COc1ccc(NC(=O)N2CCC(c3nc4ccccc4[nH]3)CC2)cc1,4.3,-10.7,3.3,-6.4,1.2,.
CCOc1cc(/C=N/N=C/c2ccc(O)c(OCC)c2)ccc1O,-27.8,12.2,-4.8,13.6,3.7,.
CC1CCCCN1C(=O)Cn1cnc2cc([N+](=O)[O-])ccc2c1=O (stereo unspecified),31.6,33.8,1.3,2.6,-1.7,.
CCCCN(C(=O)CCC(=O)O)C1CC(=O)N(c2ccc(OCCC)cc2)C1=O (stereo unspecified),16.3,0.6,4.7,16.3,13.6,.
CC1CCN(c2ccc3nnc(CCC(=O)NC(C)C)n3n2)CC1,14.3,6.4,18.7,24.3,14.1,.
COc1cc(OC)cc(C(=O)NC(=S)Nc2nnn(C)n2)c1,31.7,-18.1,8.2,-2.9,16.2,.
CN(C)S(=O)(=O)N1CCC(Oc2ccc(C(=O)NC3Cc4ccccc4C3)cc2)CC1,3.2,19.4,-16.8,44.3*,29.2,25.9
Cc1ccccc1CSc1nnc(-c2cccs2)n1Cc1ccco1,-27.9,31.1,-5.3,34.2,46.2,.
CC(=O)Nc1ccc(C(=O)OCCc2ccccc2)cc1,24.3,16.1,-3.2,41.8*,45.5,32.7*
Cc1ccccc1NC(=O)CC1SC(=O)N(c2ccccc2)C1=O (stereo unspecified),8.1,6.5,4.0,44.9*,36.6,37.9*
Cc1ccccc1C(=O)NNC(=S)NC(=O)c1cccs1,18.2,33.5,-32.6,53.1*,24.2,21.0
O=C(CSc1nc2ccccc2c(=O)n1-c1ccc(F)cc1)Nc1ccc2c(c1)CCC2,4.9,20.8,-4.2,41.3*,18.5,18.0
O=C(NCCS(=O)(=O)N1CCN(c2ccc(F)cc2)CC1)C12CC3CC(CC(C3)C1)C2,7.2,32.6,.,41.5*,45.2,22.1
CCOC(=O)c1ccc(NC(=S)NCCc2ccccc2F)cc1,29.2,34.4,.,40.2*,26.8,16.6
CC1CCCN(C(=S)SCC(=O)c2cc(Br)cc(Br)c2O)C1 (stereo unspecified),-4.6,38.0,.,50.4*,41.6,46.5*
CS(=O)c1ccccc1-c1nc(-c2ccc([N+](=O)[O-])cc2)no1 (stereo unspecified),.,.,-7.2,.,.,.
CC1CN(C(=O)c2ccc(Cl)c(S(=O)(=O)NCc3ccco3)c2)CC(C)O1 (stereo unspecified),4.6,3.4,.,-14.4,-7.2,.
N#Cc1ccccc1NC(=O)C1SC(=Nc2ccccc2)C(C(=O)Nc2ccc(Cl)cc2)=C1N (stereo unspecified),19.3,30.2,.,43.4*,25.9,29.2
O=C(O)C1CCCCC1C(=O)Nc1ccc(S(=O)(=O)N2CCCCC2)cc1 (stereo unspecified),7.4,12.7,31.4,-24.2,1.7,.
Nc1cc(-c2cccc(Br)c2)nn1Cc1ccccc1,19.7,17.7,-3.6,45.7*,34.0,18.5
Cc1cc2nn(-c3cccc4ccccc34)nc2cc1N,1.8,22.4,-17.8,25.5,27.9,.
Cc1ccc(C(=O)NCC(=O)OCC(=O)c2ccccc2)s1,6.8,7.0,-12.1,-3.0,17.5,.
Cc1c(C(=O)OC2CCCCC2)sc2nc[nH]c(=O)c12,-6.6,19.9,-24.4,40.2*,22.8,13.0
O=C1/C(=C/c2ccccc2)SC(=S)N1CC(=O)N1CCCCC1c1cccnc1 (stereo unspecified),15.6,17.1,10.7,46.9*,46.5,16.1
CCCCC(c1nnnn1CCOC)N1CCN(c2cccc(OC)c2)CC1 (stereo unspecified),.,.,14.8,.,.,.
SMILES,NLRP3 yeast inh,TIM10 inh,PfHsp90 set2,tim10-1 inh,tim23-1 inh,tim10-1 confirm
Cc1cc(C)c2c(C)[nH]nc2n1,22.5,-12.0,.,-7.4,1.9,.
c1ccc(C2=NN(c3ccccc3)CC2)cc1,17.6,19.8,7.3,15.1,16.1,.
O=C(COc1cccnc1[N+](=O)[O-])Nc1ccc(F)cc1,14.2,-1.0,23.6,2.0,-4.0,.
O=C(O)c1ccccc1C(=O)NNc1ccc(Cl)cc1Cl,13.9,-77.5,12.4,-42.0,-45.1,.
O=C(Nc1ccn(-c2ccccc2)n1)c1ccccc1Br,22.2,-1.0,-13.2,0.9,-3.2,.
CC(C)c1ccc(NC(=O)CCNC(=O)Cn2cnc3ccccc3c2=O)cc1,-5.9,-15.8,4.9,6.2,14.3,.
Cc1ccccc1S(=O)(=O)c1c(C)cc(C)n(CC(C)C)c1=O,-14.2,30.5,-20.8,48.0*,20.2,25.1
O=C1Nc2cc(C(=O)N3CCN(c4ccccn4)CC3)ccc2S/C1=C\c1ccccc1,22.3,30.5,-8.4,41.8*,42.4,-8.4
O=C(NC(c1cccnc1)C(F)(F)F)c1cc(COc2ccc3c(c2)CCCC3)on1 (stereo unspecified),19.8,4.8,6.1,41.8*,36.5,13.9
O=C(Nc1ccccc1N1CCOCC1)c1ccc2ccccc2n1,19.0,15.3,.,40.9*,25.6,26.6
Cc1csc(N/N=C/c2ccc(O)c([N+](=O)[O-])c2)n1,-5.6,30.0,.,50.5*,40.2,33.0*
CCOC(=O)C1CCCN(C(=O)/C=C/c2ccc(Cl)cc2)C1 (stereo unspecified),2.0,-14.1,24.9,41.4*,18.6,17.9
CCc1nc(SCC(=O)NCc2ccccc2)c2c(=O)n(C)c(=O)n(C)c2n1,13.7,-10.3,7.5,0.4,-0.1,.
COc1ccc(CNC(=O)CSCc2cnn(-c3ccccc3)c2-n2cccc2)cc1,-8.5,-2.7,.,43.8*,13.8,16.1
COc1ccc(CC2(CO)CCN(CC3=Cc4cc(Cl)ccc4OC3)CC2)cc1,25.7,-43.0,-8.6,-21.3,-85.6,.
CCCCNC(=S)Nc1ccc(C(F)(F)F)cc1,7.3,21.1,-13.5,54.3*,46.9,31.2*
Cc1ccnc(NC(=O)c2ccccc2NC(=O)c2ccccc2)c1,29.2,11.7,-4.0,50.0*,40.8,33.0*
Cc1ccc2c(CN3CCCCC3)cc(=O)oc2c1,14.2,3.0,-19.7,-3.0,4.4,.
CCSC1(SCC)N=C(N)C2(C#N)C(c3ccc(OC)c(OC)c3OC)C12C#N (stereo unspecified),18.5,33.1,7.2,61.1*,13.5,61.6*
COc1ccc(N2CCN(C(=O)NC34CC5CC(CC(C5)C3)C4)CC2)cc1,6.3,14.5,-1.1,47.8*,30.8,23.8
Cc1ccccc1-n1c(SCC(=O)Nc2ccccc2)nc2nc3c(cc2c1=O)CCCC3,8.6,22.7,1.9,43.7*,25.0,10.1
Cc1c(C)c2ccc(Oc3ccc([N+](=O)[O-])cc3C(F)(F)F)c(C)c2oc1=O,3.2,18.8,4.7,40.3*,21.9,22.9
CC(=O)Nc1nc2ccccc2n1Cc1ccccc1Cl,4.7,16.0,-27.7,46.1*,27.0,22.5
CCOc1cccc2sc(N(CCN(C)C)C(=O)/C=C/c3cccs3)nc12,34.2,25.9,2.8,47.0*,35.2,32.3*
O=C(NCCOc1ccccc1F)C1CCC(=O)N(CC2CCCCC2)C1 (stereo unspecified),17.1,2.1,1.9,14.1,12.9,.
COc1ccccc1NC(=O)c1cc2c(s1)-c1ccccc1S(=O)(=O)C2,37.7,11.2,-4.5,1.8,-2.5,.
O=C(CSc1ccsc1[N+](=O)[O-])NC1CCCC1,-3.3,6.1,-8.5,11.3,-3.5,.
CC(C)c1nnc(NC(=O)C2CCCCC2)s1,40.4,-7.0,-3.8,-3.3,15.6,.
